According to PubChem BioAssay AID1159580 (chemical genetic matrix, 2015):
Among all 5,500 compounds or so, about 2,000 (36%) were called active. Inconclusive results (about 18%) are left out. Cut-off read from the data, not from the text of the source: active = normalized growth mostly below about 0.91 (no sharp cut-off); inconclusive = no clear call, values can overlap the other calls; inactive = mostly above about 0.92. Some of the results follow.

Assay: chemical genetic growth profiling, strain panel (AID 1159580);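 note: tested at 20 µM; growth read once vehicle control cultures reached saturation at 30 °C; 1 = growth at the plate median or of vehicle wells; lower values mean less growth of the strain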
Settings: growth OD

Measured: normalized growth

C#CCOc1c(Cl)cccc1Cl
inactive: S. cerevisiae deletion strains, locus YAL013W, strain DEP1, hits give low values 0.97 | S. cerevisiae deletion strains, locus YBR229C, strain ROT2, hits give low values 0.989 | S. cerevisiae deletion strains, locus YCL061C, strain MRC1, hits give low values 0.954 | S. cerevisiae deletion strains, locus YDL101C, strain DUN1, hits give low values 0.962 | S. cerevisiae deletion strains, locus YDL134C, strain PPH21, hits give low values 1.01 | S. cerevisiae deletion strains, locus YDR150W, strain NUM1, hits give low values 0.937 | S. cerevisiae deletion strains, locus YEL061C, strain CIN8, hits give low values 1.01 | S. cerevisiae deletion strains, locus YGR078C, strain PAC10, hits give low values 0.992 | S. cerevisiae deletion strains, locus YHR030C, strain SLT2, hits give low values 0.995 | S. cerevisiae deletion strains, locus YHR087W, strain rtc3, hits give low values 1.04 | S. cerevisiae deletion strains, locus YJR043C, strain POL32, hits give low values 0.972 | S. cerevisiae deletion strains, locus YJR075W, strain HOC1, hits give low values 1.03 | S. cerevisiae deletion strains, locus YKL190W, strain CNB1, hits give low values 1.01 | S. cerevisiae deletion strains, locus YLR039C, strain RIC1, hits give low values 0.872 | S. cerevisiae deletion strains, locus YLR058C, strain SHM2 (second series), hits give low values 1.01 | S. cerevisiae deletion strains, locus YLR085C, strain ARP6, hits give low values 0.966 | S. cerevisiae deletion strains, locus YLR262C, strain YPT6, hits give low values 0.838 | S. cerevisiae deletion strains, locus YML094W, strain GIM5, hits give low values 0.987 | S. cerevisiae deletion strains, locus YMR219W, strain ESC1, hits give low values 0.995 | S. cerevisiae deletion strains, locus YMR263W, strain SAP30, hits give low values 0.998 | S. cerevisiae deletion strains, locus YNL153C, strain GIM3, hits give low values 0.982 | S. cerevisiae deletion strains, locus YNL298W, strain CLA4 (second series), hits give low values 0.982 | S. cerevisiae deletion strains, locus YNL322C, strain KRE1, hits give low values 0.986 | S. cerevisiae deletion strains, locus YNR030W, strain Alg12, hits give low values 1.01 | S. cerevisiae deletion strains, locus YPL055C, strain LGE1, hits give low values 0.985 | S. cerevisiae deletion strains, locus YPL241C, strain CIN2, hits give low values 0.989 | S. cerevisiae deletion strains, locus YPR135W, strain CTF4, hits give low values 0.998 | S. cerevisiae strains, strain wild type, hits give low values 0.999
